Bioassay records from PubChem BioAssay.
An excerpt weighted towards active compounds, which were near 11% of everything screened.
AMA1-RON2 inh: inhibitors of Plasmodium falciparum AMA1-RON2 interaction; hit rate 0.2% among 360,000; Potency, µM (titrated, usually from 58.2 µM), for the others: top-dose activity change, negative = inhibition, hits mostly inhibitors; AlphaScreen AMA1-biotinylated RON2 peptide binding;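 further: 0% = vehicle wells and -100% = peptide control; nearly all actives have a fitted effect of over 45% in size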
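AMA1 (3D7) with his tag at 25 nM final met compounds first, then biotinylated RON2 peptide at 25 nM; detection used donor plus acceptor beads, 10 µg/mL apiece, read by AlphaScreen after 30 min at room temperature.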
NS1 function inh: inhibitors of influenza NS1 protein function; hit rate 0.4% among 270,000; Potency, µM (series often up to 46.1 µM), for the others: at the top dose activity, positive = more growth; calls by dose curve; further: actives are rising curves; nearly all actives have a fitted effect of over 50% in size
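S. cerevisiae expressing influenza A NS1, grown in glucose, washed, then diluted 1:100 into pH 6.0 -URA galactose medium with 23 nl compound. Growth recovery read as OD600; NS1-free strain serves as control.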
Sm TGR block: blocks Schistosoma mansoni thioredoxin glutathione reductase | hit rate 3% among 360,000 | Q962Y6 | Potency, µM (titrated, usually from 114 µM), for inactives: top-dose activity change, negative = inhibition, usual class: inhibitors | purified TGR, DTNB reduction, TNB absorbance 405 nm; further: on the % scale 0 is the no-effect control and ±100 the full control effect; nearly all actives have a fitted effect of over 60% in size
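Kinetic colorimetric format: TGR-catalysed, NADPH-driven DTNB reduction monitored via TNB absorbance. Enzyme dispensed at 20 nM; compound exposure 15 min at room temperature before reaction start.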
Pf growth 48h: P. falciparum growth inhibition at 48 hours (one generation); Potency, µM (highest dose often 28.7 µM), inactives show top-dose activity change, negative = inhibition, hits mostly inhibitors; hit rate 5.9% among 310,000; P. falciparum luciferase growth in erythrocytes, 48 h; further: on the % scale 0 is the no-effect control and ±100 the full control effect
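Compounds are pin-transferred into medium, infected erythrocytes (2% hematocrit, 0.1% parasitemia final) are added, and plates sit one parasite generation at 37 C in 5% CO2. Detection reagent is then added and luminescence measured.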
Pf growth 96h: P. falciparum growth inhibition at 96 hours; hit rate 6.9% among 320,000; Potency, µM (doses to about 28.7 µM), without a hit: top-dose activity change, negative = inhibition, actives largely listed as inhibitors; AID 504834; P. falciparum luciferase reporter growth, 96 h; further: on the % scale 0 is the no-effect control and ±100 the full control effect
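Two-generation exposure (96 h) targets delayed-death phenotype. Reporter parasites carrying integrated firefly luciferase, in red cells at 2% hematocrit and 0.05% parasitemia final, kept at 37 C, 5% CO2; luminescence loss indicates inhibition.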
Active calls of the source: *; [ ] = dose if it differs, or a comment. Unless noted, the call rests on the fitted dose curve; in most records, active means well fitted curve in the direction sought with a large enough effect; inconclusive means small, poorly fitted or top-dose-only effect, or another doubt; inactive means no such curve, though single readings can be large; an effect the other way counts as inactive or inconclusive. Potency means the concentration at half of the fitted maximal effect.

`CCN(CC)CCN1C(=O)c2ccccc2NC1c1ccc(C)cc1` (centres undefined) gave AMA1-RON2 inh 1%, NS1 function inh 3%, Sm TGR block 1% and Pf growth 48h 1.7µM*.
CC(C)[C@@H](COc1ccccc1)N1CCN(Cc2ccccc2)CCC1=O was read as AMA1-RON2 inh -9%, NS1 function inh -9%, Sm TGR block -28%, Pf growth 48h inconclusive and Pf growth 96h 6.6µM*.
`CC1=CC2/C=C(\C)CCC(O)C(O)/C=C/C(=O)C23C(=O)NC(CC(C)C)C3C1C` (centres undefined) gave AMA1-RON2 inh -3%, NS1 function inh 2%, Sm TGR block 4µM*, Pf growth 48h inconclusive and Pf growth 96h 11%.
Screening CCOC1OC(=O)C(Cl)=C1Nc1ccc(C)cc1C (centres undefined) returned AMA1-RON2 inh -5%, NS1 function inh 6%, Sm TGR block -20%, Pf growth 48h inconclusive and Pf growth 96h 2.3µM*.
For COc1ccc(CC(=O)NC(C)CCc2ccccc2)cc1OC (centres undefined) the results were AMA1-RON2 inh 0%, NS1 function inh 1%, Sm TGR block 9%, Pf growth 48h -12% and Pf growth 96h 6%.
`CC1CC2OC2CC1COC(=O)C1CC2OC2CC1C` (centres undefined) gave AMA1-RON2 inh 68%.
`Cc1ccc(Nc2nc(N)nc(CN3CCN(C(=O)c4ccco4)CC3)n2)cc1Cl` gave AMA1-RON2 inh 15%, NS1 function inh -14%, Sm TGR block 40µM*, Pf growth 48h inconclusive and Pf growth 96h 7.4µM*.
For CC1=C(C#N)C(=O)NC(=O)/C1=C\c1ccc(-c2ccc(C)cc2[N+](=O)[O-])o1 the results were AMA1-RON2 inh -15%, Sm TGR block 8.9µM*, Pf growth 48h 0% and Pf growth 96h -3%.
COc1ccc(C2CCCN2C(=S)Nc2cccc(C)c2C)cc1OC (centres undefined) was read as AMA1-RON2 inh -28%, Sm TGR block -17%, Pf growth 48h 12µM* and Pf growth 96h inconclusive.
Screening CC(=O)Oc1cccc2c1C(=O)C1CC=CC(OC(C)=O)C1C2=O (centres undefined) returned AMA1-RON2 inh 32µM*.
COc1ccc2c(c1)OC[C@H]1[C@H]2N2C(=O)CN(Cc3ccco3)C(=O)[C@@]2(C)[C@H]1c1ccccc1 was read as AMA1-RON2 inh -3%, Sm TGR block -33%, Pf growth 48h inconclusive and Pf growth 96h 9.3µM*.
`O=C(/C=C/c1ccc(Cl)cc1)NC(=S)Nc1ccccc1C(=O)O` gave AMA1-RON2 inh 61%, NS1 function inh -41%, Sm TGR block inconclusive, Pf growth 48h 1% and Pf growth 96h 8%.
Screening CN(C(=O)c1ccc(NC(=O)c2ccco2)cc1)c1ccccc1 returned AMA1-RON2 inh -13%, NS1 function inh -2%, Sm TGR block -26%, Pf growth 48h 27% and Pf growth 96h -22%.
Screening COc1ccc(-c2nc(S(=O)(=O)c3ccccc3)c(N3CCC(C)CC3)o2)cc1 returned Sm TGR block 3%.
Screening Cc1nn(C)c(C)c1/C=N/N=C1\CCC2C3CCc4cc(O)ccc4C3CCC12C (centres undefined) returned AMA1-RON2 inh -10%, NS1 function inh 4%, Sm TGR block 29% and Pf growth 48h 2.9µM*.
CC(C)(C)c1ccc(NC(=O)COC(=O)C2CCCC2)cc1 was read as AMA1-RON2 inh -10%, Sm TGR block -16%, Pf growth 48h 25% and Pf growth 96h 5%.
`CCOC(=O)c1cnc2ccc(C)cc2c1Nc1ccc(N2CCOCC2)cc1` gave AMA1-RON2 inh 14µM*, NS1 function inh -26%, Sm TGR block -1%, Pf growth 48h inconclusive and Pf growth 96h 10µM*.
CCOC(=O)C1=C(C)Nc2nnnn2C1c1ccccc1Cl (centres undefined) was read as AMA1-RON2 inh -8%, NS1 function inh 9%, Sm TGR block -17%, Pf growth 48h -27% and Pf growth 96h -19%.
For COc1ccc(C(=O)OCC(=O)c2ccc(CNC(C)=O)s2)cc1 the results were AMA1-RON2 inh -14%, Sm TGR block -9%, Pf growth 48h 23% and Pf growth 96h inconclusive.
`CC(=O)Oc1c(C)c(C)c2c(c1C)CCC(C)(CCCC(C)CCCC(C)CCCC(C)C)O2` (centres undefined) gave AMA1-RON2 inh 28%, Sm TGR block -12%, Pf growth 48h 0% and Pf growth 96h 110%.
CC(C)Cn1cnc2c1c(=O)n(CC(=O)NC(=O)NC(C)(C)C)c(=O)n2Cc1ccccc1 was read as AMA1-RON2 inh -1%, NS1 function inh 10%, Sm TGR block 8%, Pf growth 48h 2.9µM* and Pf growth 96h inconclusive.
Screening CCOc1ccccc1NC(=O)NCc1ccc2c(c1)OCO2 returned AMA1-RON2 inh 0%, NS1 function inh 7%, Sm TGR block -6%, Pf growth 48h 8% and Pf growth 96h inconclusive.
`Cc1ccc(NC(=O)Cc2nc(CN(C)CC(=O)Nc3ccc(C)cc3)cs2)cc1` gave AMA1-RON2 inh 43%, Sm TGR block -15%, Pf growth 48h 13µM* and Pf growth 96h inconclusive.
For C#CC[N+]1(CC#Cc2cccc(C)c2)CCCCC1 the results were AMA1-RON2 inh 6%, Sm TGR block -4%, Pf growth 48h 1.5µM* and Pf growth 96h -12%.
For CC(OC(=O)c1ccccc1)C(=O)NCc1ccco1 (centres undefined) the results were AMA1-RON2 inh -11%.
`OCCCCNCc1ccc(OCc2ccc(Cl)cc2)cc1` gave AMA1-RON2 inh -7%, NS1 function inh -15%, Sm TGR block 1%, Pf growth 48h inconclusive and Pf growth 96h 15µM*.
Screening Cc1ccc(NS(=O)(=O)c2ccc(N3CCN(c4ccc(O)cc4)CC3)c([N+](=O)[O-])c2)c(C)c1 returned AMA1-RON2 inh inconclusive, NS1 function inh 16%, Sm TGR block -22%, Pf growth 48h inconclusive and Pf growth 96h inconclusive.
`CCCCOCCCNC(=O)C[C@@H]1C[C@@]2(C(=O)OC)CCCCC=C2N(Cc2ccco2)C1=O` gave AMA1-RON2 inh 0%.
For COc1cc([N+](=O)[O-])c2ncsc2c1 the results were AMA1-RON2 inh -12%, NS1 function inh -6%, Sm TGR block 1%, Pf growth 48h 14% and Pf growth 96h 19%.
For c1ccc2c(c1)Nc1ccccc1S2 the results were AMA1-RON2 inh inconclusive, NS1 function inh -2%, Sm TGR block -2%, Pf growth 48h 12µM* and Pf growth 96h 4.8µM*.
`CC1=C[C@@H](O)CC(C)(C)[C@@H]1/C=C/C(C)=C/C=C/C(C)=C/C=C/C=C(C)/C=C/C=C(C)/C=C/C1=C(C)C[C@H](O)CC1(C)C` gave Pf growth 48h inconclusive and Pf growth 96h 4.3µM*.
